Measurements from PubChem BioAssay AID434958 (Southern Research Specialized Biocontainment Screening …, 2010).
The whole screen tested about 1,200 compounds, of which about 400 (33%) were called active. These entries were drawn from the full list. Entries with a potency or affinity are not part of this list. A number with no mark means an inactive call. No rule for the calls is given here.

Assay: mammalian cell cytotoxicity, dose response, cytotoxicity control (AID 434958);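 also: cells exposed to compound for 72 hours before readout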
Conditions: cytotoxicity counter-screen; series mostly up to 40 µM; viability: at the top concentration

Compound | viability [%]
CCC(CC)C(=O)Nc1ccc(Sc2ccc([N+](=O)[O-])cc2)cc1 | 85.5
Cc1nc(S/C(=C\c2ccc(OCc3ccccc3Cl)cc2)C(=O)O)n[nH]1 | 86.2
CCn1nnnc1SCC(=O)c1ccc(C)cc1C | 105
CSc1ccccc1C(=O)Nc1ccc2c(c1)OCCO2 | 86.6
O=C(NN=C1CCCC1)c1cccs1 | 97.9
COc1ccc(/C=N/Nc2nc(-c3ccc(C)cc3)c(NC(C)=O)s2)cc1OC | 85.2
CC(C)OCc1c(C(=O)Nc2nccs2)oc2ccccc12 | 84.7
COc1ccc(-c2cc(C(F)F)nc(-n3nc(C)cc3C)n2)cc1 | 109
Cc1onc(-c2c(Cl)cccc2Cl)c1/C(N)=N/OC(=O)C1CC1 | 104
CCOc1ccc2cc(S(=O)(=O)N3CCCCC3)ccc2c1 | 90.6
COc1cccc(-n2c([S-])c(C(=O)Nc3ccc(S(=O)(=O)N4CCOCC4)cc3)[n+]3cc(C(N)=O)ccc23)c1 | 93.7
S=C(Nc1ccc(Cl)cc1)c1nc2ccccc2s1 | 98.3
COc1ccc(NC(=O)CSc2nncn2C)c([N+](=O)[O-])c1 | 97
CC1(c2ccc([N+](=O)[O-])cc2)NC(=O)N(CC(=O)c2ccc3c(c2)OCO3)C1=O (configuration not stated) | 96.8
O=C(/C=C/c1ccccc1)NC1CC2CCC1C2 (configuration not stated) | 103
O=C(CSc1n[nH]c(=O)n1C1CC1)c1ccc2c(c1)OCCO2 | 94.2
O=S(=O)(Nc1ccccc1)c1ccc2c(c1)CCO2 | 93.8
Cc1ccc(-c2nc3[nH]c(=O)cc(NC(=O)C(C)C)n3n2)cc1 | 112
COCCNC(=S)N/N=C(\C)c1cccc(OC)c1 | 94.5
CCOCC(=O)Nc1ccc(F)c(F)c1 | 98.5
O=C(CC12CC3CC(CC(C3)C1)C2)NCc1ccc(F)cc1 | 94

Compound | viability [%]
O=c1c2c(nc3n1CCCCC3)sc1c(O)c(Br)ccc12 | 89.9
COc1ccc(-c2csc(/C=C/c3ccc4c(c3)OCO4)n2)cc1OC | 103
COc1cc(NC(=O)c2ccc(Cl)cc2)c(OC)cc1NC(=O)CN1CCOCC1 | 94.5
Cc1ccccc1NC(=O)c1ccc(CN(c2ccccc2)S(=O)(=O)c2ccccc2)cc1 | 86.9
CN(C)S(=O)(=O)c1ccc(NC(=O)c2cc3ccccc3o2)cc1 | 94.6
CNC(=O)Nc1cccc(-c2cc(-c3c(Cl)cccc3Cl)no2)c1 | 84.4
O=c1oc(-c2ccccc2)nc2sc3c(c12)CCC3 | 96.8
C=CCn1cc(C(=O)NCCCOC)c(=O)c2cc(S(=O)(=O)N(CC)CC)ccc21 | 90.7
CC(OC(=O)c1ccc([N+](=O)[O-])o1)C(=O)NC1CCCCC1C (configuration not stated) | 90.8
C#CCOc1c(Cl)cc(/C=N/NC(N)=S)cc1OCC | 96.7
BrC(=C\c1ccccc1)/C=N/N1CCN(c2ccccn2)CC1 | 104
Cc1ccc(C(=O)N2CCC3(CC2)Oc2ccc(F)cc2C(=O)C32CC(c3cccnc3)=NO2)s1 (configuration not stated) | 98.1
COc1ccc(C(=O)Nc2ccc3nc(N4CCCCC4)cc(C)c3c2)c(OC)c1 | 94.4
O=C(Nc1c2c(nc3ccccc13)CCCC2)c1ccccc1F | 108
COc1ccc(-c2sc3cc(OC)c(OC)cc3c2C#CCCO)cc1 | 89.1
CCN(CC(=O)Nc1ccccc1OC)C(=O)c1cc(S(=O)(=O)N2CCCCCC2)ccc1OC | 95.8
C/C(=N\NC(=S)NCc1ccccc1)c1cccc(Br)c1 | 95.1
O=C(Cc1cccc2ccccc12)N/N=C/c1ccc(O)c([N+](=O)[O-])c1 | 99.7
O=C(COc1cccc2cccnc12)N/N=C/c1ccc(O)cc1 | 95.2
CN(C)c1ccc(S(=O)(=O)NCC(=O)OCC(=O)Nc2cccc(Cl)c2)cc1[N+](=O)[O-] | 96.4
O=C(NCc1nc2ncc(Br)cc2[nH]1)c1ccccc1 | 94.1
